# Assay results: PubChem BioAssay AID624351 (Southern Research Specialized Biocontainment Screening …, 2012)
# Out of some 2,400 compounds screened, about 1,400 (58%) were called active. The set was probably picked from earlier hits. Some of the results follow. Values without a mark were called inactive.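 The calls were made as follows: active = inhibition of 30% or more at any tested dose; inconclusive = primary hits over the limit that were never retested; inactive = the rest.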
# Assay: coupled detection enzyme interference, dose response, artefact control for MgcRacGAP inhibitor project, biochemical, coupled enzyme counter-screen (AID 624351);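 also: signal is the ADP detection kit reading of free GDP without any GAP enzyme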;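 as to inhibition: 0% = median positive control wells and 100% = median negative control wells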
# Details: ADP Hunter coupled enzyme counter-screen, fluorescence, no MgcRacGAP; series mostly up to 80 µM; inhibition: at the top concentration
Structure (SMILES),IC50,inhibition
O=C(CNC1CCCCCC1)Nc1ccccc1N1CCOCC1,,13.8%
CCN=C1S/C(=C\c2ccc(O)c(OCC)c2)C(=O)N1CC,39 µM (active),
O=C(O)C1Nc2c(O)cc(Cl)c([N+](=O)[O-])c2C2C=CCC12 (stereo unspecified),,-30.6%
CCOC(=O)c1c(NC(=O)CN(C)C2CCN(C)CC2)sc(C(=O)Nc2ccccc2)c1C,,23.1%
COc1ccc(NCc2cc(=O)[nH]c3ccccc23)cc1,51.4 µM (active),
O=C(CNC(=O)c1ccco1)N/N=C/c1ccc(O)cc1O,78.5 µM (active),
CC(C)CN(Cc1c(O)ccc2ccccc12)CC(C)C,53.2 µM (active),
O=c1c2c(nc3cc(-c4ccccc4)[nH]n13)CCS2,,-9.07%
COc1cc2c(cc1NC(=S)Nc1ccccc1C)oc1ccccc12,41.1 µM (active),
COc1ccccc1COCC(O)CNCC1(N2CCCCC2)CCCCC1 (stereo unspecified),,19.2%
Cc1ccc(-c2n[nH]c(=S)n2/N=C/c2ccc(C(=O)O)cc2)cc1,69.7 µM (active),
CC(=O)N1CCN(c2ccc(N)cc2)CC1,13.5 µM (active),
Oc1ccc(-c2nccs2)cc1,31.4 µM (active),
O=C1CSC(=Nc2ccc(O)cc2)N1,42 µM (active),
O=c1c2ccc(F)cc2sn1-c1ccccc1,,22.8%
CCCCCCCCCCCCCCCC[N+](C)(C)Cc1ccc(F)cc1,,-9.92%
C/C=C/C=C/C(=O)[C@@H]1[C@@H]([C@]2(C)OC(=O)C(C)=C2O)[C@H]2/C(=C(O)/C=C/C=C/C)C(=O)[C@]1(C)C(=O)C2(C)O (stereo partly specified),,-21.4%
COc1cc(C=C2C(=O)c3ccccc3C2=O)cc(OC)c1OC,,-0.2%
COc1ccc2c(c1)-c1nc(/N=C/c3cccc(OC)c3O)sc1CC2,29.2 µM (active),
CCN(CC)c1ccc(N=Cc2ccccc2[N+](=O)[O-])cc1,27.2 µM (active),
COc1cc(/C=N/NC(=O)CNC(=O)c2ccco2)ccc1O,36.8 µM (active),
O=C(NN=Cc1ccc(O)cc1)c1ccccc1NS(=O)(=O)c1cccs1,75.6 µM (active),
CC1=C/C(=C(/c2cc(C)c(O)c(Br)c2)c2ccccc2S(=O)(=O)O)C=C(Br)C1=O,62.4 µM (active),
COc1cc(/C=N/NC2=NCCCCC2)ccc1O,27.6 µM (active),
CCOc1cc(/C=N/NC(=O)CSc2cccc3cccnc23)ccc1O,36.7 µM (active),
COc1cc(/C=N/NC(=S)NCCN2CCOCC2)ccc1O,21.8 µM (active),
